Assay [1] is described as follows: Viability qHTS for spleen associated tyrosine kinase inhibitor (SYKi) naive MV4-11 cells (AID 1963823). Further: nearly all actives have a fitted effect of over 40% in size. Particulars: MV4-11 AML viability, CellTiter-Glo luminescence, 72 h; series mostly up to 45 µM. The method, boiled down: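 Viability of MV4-11 AML cells lacking prior SYK inhibitor exposure is scored by CellTiter-Glo luminescence following 72 hr compound incubation at 37 C, 5% CO2, seeded at 500 cells per well.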
On the technique in general: Quantitative high-throughput screening tests each substance at several concentrations.

Assay [2] can be described thus: Viability qHTS for spleen associated tyrosine kinase inhibitor (SYKi) drug resistant MV4-11 cells (AID 1963824). Further: nearly all actives have a fitted effect of over 35% in size. The conditions noted are these: SYKi-resistant MV4-11 viability, CellTiter-Glo, 72 h; series mostly up to 45 µM. Put shortly:
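SYK-inhibitor-resistant MV4-11 AML cells were seeded at 500 per well onto compound and cultured 72 hours (37 °C, 5% CO2). CellTiter-Glo was then added, and after 10 min at room temperature, luminescence gave viability.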

Consider eight compounds from PubChem BioAssay (NCATS).

Records with an inconclusive call do not appear. Activity calls are given as the source filed them. The call rests on the fitted dose curve; in most records, active means well fitted cell-killing curve with a large enough effect; inconclusive means small, poorly fitted or top-dose-only effect, or effect the other way; inactive means no such curve, though single readings can be large or run the other way.
Potency means the concentration at half of the fitted maximal effect.

In the case of `COc1ccc(CCc2nc3cc(-c4c(C)noc4C)ccc3n2C[C@H](C)N2CCOCC2)cc1Cl`, the Potency in assay [1] is 7310 nM (active); in assay [2] it was 5800 nM (active).
`COC(=O)c1ccccc1O[C@@H]1O[C@H](CO[C@@H]2OC[C@@H](O)[C@H](O)[C@H]2O)[C@@H](O)[C@H](O)[C@H]1O`: the Potency entry in assay [1] and in assay [2] was “inactive” in each case.
`C[C@H]1[C@H](C)CC[C@]2(C(=O)OC3OC(CO)C(O)C(O)C3O)CC[C@]3(C(=O)O)C(=CCC4[C@@]5(C)CC[C@H](O[C@@H]6O[C@@H](C)[C@H](OC7OC(CO)C(O)C(O)C7O)[C@@H](O)[C@H]6O)C(C)(C)C5CC[C@]43C)[C@H]12` (stereo partly specified): in assay [1], the viability (% of control) was 80.8% [at 9.25 µM] (inactive). Besides, the viability, % of control in assay [2] is 108% [at 9.25 µM] (inactive).
In the case of `COc1ccc(/C=C\C(=O)O)c(O[C@@H]2O[C@H](CO)[C@@H](O)[C@H](O)[C@H]2O)c1`, the Potency result in assay [1] and in assay [2] was “inactive” throughout.
For the compound `OC[C@H]1O[C@@H](OC[C@H]2O[C@@H](OC/C=C/c3ccccc3)[C@H](O)[C@@H](O)[C@@H]2O)[C@@H](O)[C@@H]1O`, the Potency result in assay [1] and in assay [2] was “inactive” throughout.
Turning to `COc1ccc(CC2C(=O)NC(C)C(=O)N(C)C3Cc4ccc(cc4)Oc4cc(ccc4OC4OC(CO)C(O)C(O)C4O)CC(C(=O)NC(C)C(=O)NC(C)C(=O)N2C)N(C)C3=O)cc1` (stereo unspecified), the figures for the Potency in assay [1] and in assay [2] were 15.5 nM (active) and 9.8 nM (active), respectively.
For `CCCn1c(=O)c2[nH]c(-c3ccc(OCC(=O)O)cc3)nc2n(CCC)c1=O` the same measures were “inactive” and “inactive”.
On to `CC1(C)C=Cc2c(ccc3c2N=C2C(C)(C)[C@@H]4C[C@]56CCCN5C(=O)[C@@]4(C[C@]23O)NC6=O)O1`, for which the Potency result in assay [1] and in assay [2] was “inactive” in each case.
